Compounds with a hit are over-represented: about 11% of the library has one in this group of screens.
HPGD block = blocks human HPGD enzyme activity; P15428; purified HPGD, NADH fluorescence kinetic, PGE2 substrate; Potency, µM, without a hit: at the top dose activity change, negative = inhibition, most hits filed as inhibitors; 150,000 tested, 4.3% active; also: potency is read from the fitted curve at half-maximal effect
Target sequence (P15428 whole entry, looked up): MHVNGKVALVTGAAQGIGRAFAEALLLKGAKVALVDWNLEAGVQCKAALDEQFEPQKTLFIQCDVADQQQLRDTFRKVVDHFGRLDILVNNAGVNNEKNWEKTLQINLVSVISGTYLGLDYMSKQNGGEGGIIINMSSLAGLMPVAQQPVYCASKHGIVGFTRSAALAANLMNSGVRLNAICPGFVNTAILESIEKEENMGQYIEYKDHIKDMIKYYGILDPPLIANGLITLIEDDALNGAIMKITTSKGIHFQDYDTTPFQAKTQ
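NADH formation kinetics: reaction with 30 uM PGE2 and 1 mM NAD+ (final), 20 nM enzyme, Tris-HCl pH 8 with Tween 20, after 15 min compound preincubation at room temperature. Fluorescence change, last versus first of five reads.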
IMPase inh = cell-permeable inhibitors of inositol monophosphatase (IMPase) | P97697 | CHO-M1 cells, IP1 accumulation, HTRF TR-FRET ratio | inhibition (IP1 accumulation), % at 46.1 µM | 120,000 tested, under 10 active; active = well fitted curve in the direction sought with a large enough effect in the signal ratio, not every such curve was filed as active; inconclusive = small, poorly fitted or top-dose-only effect, or a change in a side signal; inactive = no such curve, though single readings can be large or run the other way; the % refers to the signal ratio;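 also: cells stimulated with carbachol in lithium chloride buffer; plate controls were DMSO basal wells for no effect and reference inhibitor wells for full effect; higher means more IMPase inhibition seen as more IP1 and lower FRET ratio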
Target sequence (P97697 whole entry, looked up): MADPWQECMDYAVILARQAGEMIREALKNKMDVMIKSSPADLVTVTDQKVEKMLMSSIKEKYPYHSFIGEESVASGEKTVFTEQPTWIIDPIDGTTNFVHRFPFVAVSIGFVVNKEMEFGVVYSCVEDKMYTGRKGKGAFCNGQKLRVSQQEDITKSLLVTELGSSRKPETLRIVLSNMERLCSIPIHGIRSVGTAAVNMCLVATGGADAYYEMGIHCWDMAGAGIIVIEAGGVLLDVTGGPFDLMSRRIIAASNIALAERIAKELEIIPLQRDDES
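CHO-M1 cells (CHO stably expressing M1 receptor), compound up to 46 uM final, stimulated with carbachol (50 uM as added) in buffer with 50mM LiCl, pH 7.4, 30 min at 37C. Cytosolic IP1 read by TR-FRET; AC50 from Hill fits.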
IMPase Li cell = cell-permeable IMPase inhibitors with lithium potentiation | CHO-M1 cells, IP1 TR-FRET (IP-One), carbachol + lithium | Potency, µM (titrated, usually from 59.4 µM), for the others: top-dose activity, negative = IMPase inhibition, hits mostly inhibitors | 210,000 tested, 0.35% active | AID 1457; active = well fitted inhibition curve with a large enough effect; inconclusive = small, poorly fitted or top-dose-only effect; inactive = no such curve, though single readings can be large or run the other way;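 also: IP1 builds up when IMPase is blocked and the TR-FRET signal falls; potency is read from the fitted curve at half-maximal effect; plate controls were basal vehicle for no effect and high inhibitor control for full effect; nearly all actives have a fitted effect of over 50% in size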
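Concentration–response in CHO-M1 cells, lithium-potentiated; 30 min at 37C. IP1 detected by competitive TR-FRET after 10 min lysis at RT. Hill-fitted AC50.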
ALDH1A1 inh = ALDH1A1 (human) enzyme inhibition; 220,000 tested, 7.3% active; Purified ALDH1A1, NADH fluorescence, propionaldehyde substrate; Potency, µM (titrated, usually from 75.3 µM), inactives show top-dose activity, negative = inhibition, hits mostly inhibitors; P00352; AID 1030;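 also: potency is read from the fitted curve at half-maximal effect; plate controls were no enzyme wells and a reference inhibitor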
PNC inhibitor = perinucleolar compartment assembly inhibition; activity change (PNC), negative = inhibition, % at 10 µM; 140,000 tested, 3.1% active; AID 2417; PC3M PTB-GFP, PNC prevalence imaging, 16 h; active compounds read low;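 active = readout at or below -70, meaning at least 70% loss of cells showing the perinucleolar compartment, a nuclear body marking cancer cells; inconclusive = readout between -30 and a set limit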;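 also: plate controls were DMSO wells for no effect and camptothecin positive control wells for full effect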
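Compounds are pinned in duplicate onto adhered PC3M cells stably expressing GFP-tagged PTB and incubated 16 h at 37 C. Cells are then fixed, nuclei stained with Hoechst, and PNC-positive cells counted.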
* hit, by the source's call; ? = inconclusive; / = not tested or not shown; [ ] = remark or other dose. Unless noted, calls follow the shape of the dose curve; as a rule, active = well fitted inhibition curve with a large enough effect (not every such curve was filed as active); inconclusive = small, poorly fitted or top-dose-only effect, or another doubt; inactive = no such curve, though single readings can be large or run the other way. Unless noted, % is scaled to controls: 0 for no effect and ±100 for the full control effect.

SMILES	HPGD block	IMPase inh	IMPase Li cell	ALDH1A1 inh	PNC inhibitor
CCOC(=O)c1c(NC(=O)c2ccccc2N(C)S(=O)(=O)c2ccccc2)sc2c1CCCC2	?	-6	8%	?	46
O=C1OC(c2ccccc2)/C(=C(/O)c2ccc(Cl)cc2)C1=O (centres undefined)	35µM*	-13	?	38µM*	3
Cc1cc(C(=O)N/N=C/c2cccnc2)c(C)o1	-3%	6	-6%	6%	-18
COc1ccc(-c2cc(C(F)(F)F)nc(SCC(=O)Nc3sc4c(c3C#N)CCC4)n2)cc1	?	-2[1.84 µM]	16%[38.3 µM]	?	4
CCOc1ccc(NC(=S)NNc2ccnc3cc(Cl)ccc23)cc1	/	/	13%	3.2µM*	/
Cc1cc(=O)oc2ccc(OCC(=O)NCc3ccco3)cc12	-23%	3	4%[38.3 µM]	?	-16
CC(C)N(Cc1nc(-c2ccccc2)no1)C(=O)c1ccc(Br)o1	-15%	3	34%[38.3 µM]	10µM*	-13
CCc1ccc(Oc2c(C(F)(F)F)oc3c(CN4CCN(C)CC4)c(O)ccc3c2=O)cc1	/	-5	/	/	/
COc1ccc(NS(=O)(=O)c2ccc(NS(=O)(=O)c3ccc(SC)cc3)cc2)c(OC)c1	-14%	4	32%[38.3 µM]	?	74
COc1ccc(N=C2O/C(=C/c3sc(=S)n(CC4CCCO4)c3O)N=C2C#N)cc1 (centres undefined)	/	/	/	1.1µM*	/
Cc1nnc(NC(=O)CSc2ccc(-c3ccco3)nn2)s1	/	/	-17%	7.1µM*	/
O=C(CSc1ncnc2c1oc1ccccc12)OCc1ccccc1	?	-1	-6%[38.3 µM]	2%	21
CCOCCOC(=O)COc1ccc2c(-c3ccccc3)cc(=O)oc2c1	25µM*	/	-7%	18µM*	-17
COc1ccc2[nH]cc(CCO)c2c1	/	/	8%	-6%	/
COc1ccc(OC)c(NC(=O)CSc2nnc(N)s2)c1	-4%	15	8%[38.3 µM]	?	-16
O=C(COc1ccccc1[N+](=O)[O-])N/N=C/c1ccccn1	-12%	-8	-2%	?	69
O=C(Oc1ccccc1/C=C\C(=O)c1cc2ccccc2o1)c1cccc(F)c1	?	?	14%	8.9µM*	?
Cc1cc(C(C)(C)C)nc2[nH]n(-c3ccccc3)c(=O)c12	16µM*	8	33%[38.3 µM]	-2%	1
O=C1CCCCCCC1Sc1ccccc1[N+](=O)[O-] (centres undefined)	-8%	10	24%[38.3 µM]	?	-3
CCOC(=O)c1nnn(-c2nonc2N)c1CN(C)C1CCCCC1	-7%	-1	-5%[38.3 µM]	2µM*	?
CC(Oc1ccccc1Cl)C(=O)/C=C/N(C)C (centres undefined)	14µM*	5	-2%[38.3 µM]	-3%	-16
COc1cc(C(=O)NC(C)Cc2cccs2)cc(OC)c1OC (centres undefined)	/	/	7%	0%	/
Cc1cc(O)c(/C=N/Nc2ccc(Cl)cc2)c(=O)o1	-14%	27	39%[38.3 µM]	4%	-24
CCc1ccccc1NC(=O)c1ccc(-n2c(C)ccc2C)cc1	16µM*	12	-2%[38.3 µM]	-8%	?
O=C(CSc1nnc(COc2ccccc2F)n1-c1ccccc1)NCc1ccco1	20µM*	7	31%[38.3 µM]	-9%	?
SMILES	HPGD block	IMPase inh	IMPase Li cell	ALDH1A1 inh	PNC inhibitor
CCN1CCC(=NNC(=O)CC23CC4CC(CC(C4)C2)C3)CC1	-13%	-5	4%[38.3 µM]	1.8µM*	-14
COC(=O)CCC(=O)OC1(C)C(=O)C2=CN(C3CC3)C(c3ccc(OC)cc3)=CC2=C(Br)C1=O (centres undefined)	-7%	/	1%	?	/
COc1ccccc1N1CCN(C(=O)CSc2ncnc3scc(-c4ccccc4)c23)CC1	-11%	13	14%	?	22
Cc1ccc2nc(NCc3ccccc3)[nH]c2c1	-1%	1	1%[38.3 µM]	6%	-103*
Cc1cc(C)n2nc(/C(C#N)=C/c3ccccn3)c(C#N)c2n1	/	/	-2%	14µM*	/
NNC(=O)CN1CCCc2ccccc21	/	/	2%	6.3µM*	/
O=c1cc(CSc2nnnn2-c2ccccc2)nc(Nc2ccc(F)cc2)[nH]1	-6%	-6	28%[38.3 µM]	7.9µM*	?
COc1ccccc1N1CCN(Cc2ccc(O)c3ncccc23)CC1	-13%	9	65%[38.3 µM]	-7%	-6
O=C(CN1CCN(C(=O)c2ccco2)CC1)Nc1ccc2c(c1)OCCO2	-9%	?	-10%[38.3 µM]	13µM*	10
Cc1ccc(OCC(=O)NC2CC(C)(C)NC(C)(C)C2)c(C)c1	/	/	6%	6%	/
Cn1cccc1/C=N/n1c(-c2ccccc2)n[nH]c1=S	14µM*	-1	9%[38.3 µM]	-14%	11
CCN(CC)C1CCN(C(=O)CCc2nnc(CCCCc3ccccc3)o2)C1 (centres undefined)	/	/	3%	-7%	/
CCN(CC)CCCN(Cc1cc2cc3c(cc2[nH]c1=O)OCO3)C(=S)Nc1ccccc1	/	/	19%	?	/
Cc1cc(NC(=O)CCl)n(-c2nc3ccccc3s2)n1	/	/	1%	4µM*	/
CCCCC1OC23CCCCC2C(C#N)(C#N)C1(C#N)C(=N)O3 (centres undefined)	?	/	3%	1.8µM*	?
CC1(C)Cc2c(C#N)c(N)sc(=S)c2CO1	-11%	-3	?	11µM*	12
Cc1nc(CNS(=O)(=O)c2cc(C)c(C)cc2C)cs1	-9%	-5	8%[38.3 µM]	13µM*	-23
CC1(C)Cc2c(C#N)c(NCCCO)nc(-c3ccccc3)c2CO1	?	7	-7%[38.3 µM]	?	24
Cc1occc1-c1nnc(-c2cc([N+](=O)[O-])cc([N+](=O)[O-])c2)o1	/	/	14%	?	/
O=C(c1cnccn1)N1CCC2(CCCN(c3ccc(-c4ccccc4)cc3)C2)CC1	-5%	/	18%	?	/
C=CCN1/C(=C(\C#N)C2=NS(=O)(=O)c3ccccc32)N(C)c2ccccc21	14µM*	0	7%[38.3 µM]	-4%	-4
CC(C)CC1NC(=O)N(CC(=O)N2CCN(S(=O)(=O)c3ccccc3)CC2)C1=O (centres undefined)	-4%	11	-14%[38.3 µM]	-7%	-23
CN(C)S(=O)(=O)c1cc(NC(=O)CN2CCCc3ccccc32)ccc1Cl	/	/	4%	8.9µM*	/
COc1ccc(NC(=S)NNC(=S)Nc2cccc(C(F)(F)F)c2)cc1	/	/	/	0.45µM*	/
